In the supplement of paper PMC8540655:

These molecules were tested on Aedes aegypti larvae (assay: larval motility relative to same well at 0 h (fraction); higher = more motile (less active compound), active = 0.4 or less). Settings: 10 µM; 24 h.
In short: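 Compounds at 10 µM (1% v/v DMSO) were applied to about 10 Aedes aegypti larvae per well in 100 µL, with every plate including solvent and larvicide control wells. Motility movies were taken with INVAPP at 0, 2 and 24 h, and results are medians of three independent larval batches. Relative motility is each well's score expressed as a fraction of its own first score.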
`NC[C@H]1OB(O)c2c(OCCCO)cccc21` was tested, and the larval motility was 1.61 (inactive). For `CSc1ccc2c(c1)C(N1CCN(C)CC1)Cc1ccccc1S2` (stereo unspecified), the larval motility was 0.827 (inactive). `Cn1cc(NC(=O)c2cc(NC(=O)c3ccc(/C=C/c4cnc5ccccc5c4)cc3)cn2C)cc1C(=O)NCCN1CCOCC1` was tested, and the larval motility was 0.773 (inactive). For `NC(=O)c1ccc(I)c([N+](=O)[O-])c1`, the larval motility was 0.429 (inactive). With `C[C@@H](c1nc(-c2ccc(C#N)cc2)cs1)[C@](O)(Cn1cncn1)c1ccc(F)cc1F` the larval motility was 0.498 (inactive). For `CC(C)(C)NC(=O)[C@@H]1C[C@@H]2CCCC[C@@H]2CN1C[C@@H](O)[C@H](Cc1ccccc1)NC(=O)[C@H](CC(N)=O)NC(=O)c1ccc2ccccc2n1`, the larval motility was 1.49 (inactive). With `CCC(C)n1ncn(-c2ccc(N3CCN(c4ccc(OCC5COC(Cn6cncn6)(c6ccc(Cl)cc6Cl)O5)cc4)CC3)cc2)c1=O` (stereo unspecified) the larval motility was 0.571 (inactive). With `O=C(O)CSc1cc(NS(=O)(=O)c2cccc3cccnc23)c2ccccc2c1O` the larval motility was 0.675 (inactive). For `C[C@H](NC(=O)C(=O)Nc1ccccc1C(C)(C)C)C(=O)N[C@@H](CC(=O)O)C(=O)COc1c(F)c(F)cc(F)c1F`, the larval motility was 1.23 (inactive). In the case of `COc1c(F)c(F)cc2c(=O)c(C(=O)O)cn(C3CC3)c12`, the larval motility is reported as 1.08 (inactive). For `Fc1ccc2c(/C=C/c3cccnc3)c[nH]c2c1`, the larval motility was 0.678 (inactive). With `Clc1cc2nc(C3CCNCC3)n(Cc3ccc(CNCCc4cnc[nH]4)cc3)c2cc1Cl` the larval motility was 0.981 (inactive). For `CCN(CC)S(=O)(=O)c1ccc(Cl)c(C(=O)Nc2sc3c(c2C#N)CCCC3)c1`, the larval motility was 2.15 (inactive). In the case of `O=S(=O)(Nc1ccc(O)cc1)c1cccc2cccnc12`, the larval motility is reported as 0.629 (inactive). In the case of `CCCCc1ccc(-c2cc(C(=O)O)cc(-c3ccc(Cl)cc3)n2)cc1`, the larval motility is reported as 0.563 (inactive). With `O=C(O)c1ccc(-c2ccc(O[C@H]3O[C@H](CO)[C@@H](O)[C@H](O)[C@@H]3O)cc2)cc1` the larval motility was 1.22 (inactive). In the case of `CC(N)C12CC3CC(CC(C3)C1)C2` (stereo unspecified), the larval motility is reported as 0.773 (inactive). In the case of `NNC(=O)c1ccncc1`, the larval motility is reported as 0.744 (inactive). `Clc1cccc(-c2nnc(-c3ccccc3)o2)c1` was tested, and the larval motility was 0.691 (inactive). `Nc1nc(O)c2ncn(COCCO)c2n1` was tested, and the larval motility was 0.823 (inactive). With `O=C1C=C(c2ccccc2)S(=O)(=O)c2ccccc21` the larval motility was 1.01 (inactive). With `C[C@H](NC(CC(=O)c1ccccc1C(F)(F)F)C(=O)O)c1ccccc1` (stereo partly specified) the larval motility was 0.674 (inactive). For `Cc1ccn2c(C(=O)NCc3ccccc3)c(C)nc2c1`, the larval motility was 2.35 (inactive). With `Clc1cc(Cl)c2c(c1)CCc1ccccc1C2n1ccnc1` (stereo unspecified) the larval motility was 0.987 (inactive). With `O=[N+]([O-])c1ccc2c(CCc3c[nH]c4ccccc34)c[nH]c2c1` the larval motility was 0.813 (inactive). For `CC(C)c1cc2c(cc1S(=O)(=O)O)[C@@]1(C)CCC[C@@](C)(C(=O)O)[C@@H]1CC2`, the larval motility was 0.697 (inactive). `O=[N+]([O-])c1cn(Cc2nc(O)nc(O)c2Br)cn1` was tested, and the larval motility was 0.417 (inactive). With `CC(C)(C)NC(=O)[C@@H]1CN(Cc2cnc3occc3c2)CCN1C[C@@H](O)C[C@@H](Cc1ccccc1)C(=O)N[C@H]1c2ccccc2C[C@H]1O` the larval motility was 0.932 (inactive). With `C=C[C@]1(C)C[C@@H](OC(=O)CS[C@@H]2C[C@H]3CC[C@@H](C2)N3C)[C@]2(C)[C@H](C)CC[C@]3(CCC(=O)[C@H]32)[C@@H](C)[C@@H]1O` the larval motility was 0.545 (inactive). With `CC(C)Cn1c(=O)n(C)c(=O)c2c(-c3cncn3C)n(Cc3cccc4ccccc34)nc21` the larval motility was 0.874 (inactive). With `OCCC#Cc1nc(-c2ccc(F)cc2)c(-c2ccncc2)n1CCCc1ccccc1` the larval motility was 0.301 (active). `CN(Cc1ccc(C(C)(C)C)cc1)Cc1cccc2ccccc12` was tested, and the larval motility was 0.64 (inactive). For `CCCCc1ccc(-c2nc(C)c(C(=O)OC)s2)cc1`, the larval motility was 0.97 (inactive). In the case of `CCc1nc2ccc(Cl)cn2c1C(=O)NCc1ccc(N2CCC(c3ccc(OC(F)(F)F)cc3)CC2)cc1`, the larval motility is reported as 0.891 (inactive). With `Cc1nc(-c2ccc(C3N(C)c4ccc(F)cc4C(=O)N3c3ccccc3)s2)cs1` (stereo unspecified) the larval motility was 0.822 (inactive). For `OB1OCc2cc(Cl)ccc21`, the larval motility was 1.04 (inactive).
